# Laboratory results from ChEMBL document CHEMBL1961873, “Compounds: GSK PKIS; Assays: Nanosyn kinase panel” (2012).
# What was measured:
# [1] = target: T1, Mitogen-activated protein kinase 12 (Homo sapiens) (UniProt P53778); conditions: at 1 µM;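 also: values are averaged p38gamma kinase inhibition readings, compounds tested at 1 µM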
# T1 sequence (whole entry): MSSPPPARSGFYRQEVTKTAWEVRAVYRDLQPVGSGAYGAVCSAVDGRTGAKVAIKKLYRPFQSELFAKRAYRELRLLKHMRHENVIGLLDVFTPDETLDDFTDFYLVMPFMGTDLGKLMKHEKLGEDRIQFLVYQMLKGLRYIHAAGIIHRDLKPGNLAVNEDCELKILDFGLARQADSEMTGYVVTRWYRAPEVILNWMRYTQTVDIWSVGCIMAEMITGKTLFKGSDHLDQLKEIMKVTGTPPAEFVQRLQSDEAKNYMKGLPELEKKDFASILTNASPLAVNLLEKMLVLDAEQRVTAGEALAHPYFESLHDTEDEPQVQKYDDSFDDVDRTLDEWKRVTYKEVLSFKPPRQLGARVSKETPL
# [2] = target: SRSF protein kinase 1 (Homo sapiens) (UniProt Q96SB4); conditions: at 0.1 µM
# SRSF protein kinase 1 (Homo sapiens), sequence (Q96SB4 whole entry, canonical isoform): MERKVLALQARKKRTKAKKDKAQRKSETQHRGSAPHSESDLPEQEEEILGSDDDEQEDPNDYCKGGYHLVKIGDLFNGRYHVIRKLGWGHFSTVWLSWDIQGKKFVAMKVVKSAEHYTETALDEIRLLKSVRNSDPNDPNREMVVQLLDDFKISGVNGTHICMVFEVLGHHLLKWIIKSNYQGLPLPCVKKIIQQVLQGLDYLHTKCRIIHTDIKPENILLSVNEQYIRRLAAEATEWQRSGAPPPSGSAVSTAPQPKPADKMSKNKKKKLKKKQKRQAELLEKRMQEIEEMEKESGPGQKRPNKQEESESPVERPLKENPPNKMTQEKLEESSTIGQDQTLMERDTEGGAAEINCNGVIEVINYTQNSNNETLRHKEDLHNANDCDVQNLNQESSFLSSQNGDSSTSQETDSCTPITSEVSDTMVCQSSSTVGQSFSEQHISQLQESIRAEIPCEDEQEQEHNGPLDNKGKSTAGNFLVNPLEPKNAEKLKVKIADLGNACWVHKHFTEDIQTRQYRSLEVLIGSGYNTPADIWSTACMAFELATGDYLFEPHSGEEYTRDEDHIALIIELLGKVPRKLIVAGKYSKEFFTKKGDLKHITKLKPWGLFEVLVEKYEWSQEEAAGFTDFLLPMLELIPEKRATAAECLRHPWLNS
# [3] = target: SRSF protein kinase 1 (Homo sapiens) (UniProt Q96SB4); conditions: at 1 µM
# [4] = target: Phosphatidylinositol 4,5-bisphosphate 3-kinase catalytic subunit alpha isoform (Homo sapiens) (UniProt P42336); conditions: at 0.1 µM
# Phosphatidylinositol 4,5-bisphosphate 3-kinase catalytic subunit alpha isoform (Homo sapiens), sequence (P42336 whole entry, canonical isoform): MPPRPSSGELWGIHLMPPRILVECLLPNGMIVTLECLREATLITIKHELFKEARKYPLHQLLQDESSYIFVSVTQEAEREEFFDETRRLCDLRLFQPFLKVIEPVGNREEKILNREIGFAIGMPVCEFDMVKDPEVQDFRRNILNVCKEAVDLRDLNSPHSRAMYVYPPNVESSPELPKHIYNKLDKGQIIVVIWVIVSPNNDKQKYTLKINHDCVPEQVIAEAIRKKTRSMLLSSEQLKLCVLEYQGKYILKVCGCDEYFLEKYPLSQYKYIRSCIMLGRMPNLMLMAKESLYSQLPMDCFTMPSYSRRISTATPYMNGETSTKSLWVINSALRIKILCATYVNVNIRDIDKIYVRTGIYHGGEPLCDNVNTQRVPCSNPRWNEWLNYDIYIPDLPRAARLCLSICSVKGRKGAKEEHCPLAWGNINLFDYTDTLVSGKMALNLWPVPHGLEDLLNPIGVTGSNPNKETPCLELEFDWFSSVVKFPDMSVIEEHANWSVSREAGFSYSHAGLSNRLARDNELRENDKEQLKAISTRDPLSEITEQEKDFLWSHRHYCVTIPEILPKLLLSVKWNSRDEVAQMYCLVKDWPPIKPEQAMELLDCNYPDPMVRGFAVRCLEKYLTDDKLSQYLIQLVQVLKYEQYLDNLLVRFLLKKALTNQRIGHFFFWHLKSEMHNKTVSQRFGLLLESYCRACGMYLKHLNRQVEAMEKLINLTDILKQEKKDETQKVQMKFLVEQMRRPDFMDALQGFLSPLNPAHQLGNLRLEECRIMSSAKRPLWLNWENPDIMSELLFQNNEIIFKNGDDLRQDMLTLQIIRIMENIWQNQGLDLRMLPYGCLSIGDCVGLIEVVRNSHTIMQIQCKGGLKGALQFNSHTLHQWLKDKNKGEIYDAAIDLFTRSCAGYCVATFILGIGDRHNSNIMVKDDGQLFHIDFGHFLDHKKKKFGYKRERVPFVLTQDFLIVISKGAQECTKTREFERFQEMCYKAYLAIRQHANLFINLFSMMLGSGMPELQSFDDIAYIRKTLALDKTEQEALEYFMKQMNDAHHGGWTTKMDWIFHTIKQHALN
# [5] = target: Phosphatidylinositol 4,5-bisphosphate 3-kinase catalytic subunit alpha isoform (Homo sapiens) (UniProt P42336); conditions: at 1 µM
# [6] = target: T2, Phosphatidylinositol 4,5-bisphosphate 3-kinase catalytic subunit delta isoform (Homo sapiens) (UniProt O00329); conditions: at 0.1 µM
# T2 sequence (whole entry): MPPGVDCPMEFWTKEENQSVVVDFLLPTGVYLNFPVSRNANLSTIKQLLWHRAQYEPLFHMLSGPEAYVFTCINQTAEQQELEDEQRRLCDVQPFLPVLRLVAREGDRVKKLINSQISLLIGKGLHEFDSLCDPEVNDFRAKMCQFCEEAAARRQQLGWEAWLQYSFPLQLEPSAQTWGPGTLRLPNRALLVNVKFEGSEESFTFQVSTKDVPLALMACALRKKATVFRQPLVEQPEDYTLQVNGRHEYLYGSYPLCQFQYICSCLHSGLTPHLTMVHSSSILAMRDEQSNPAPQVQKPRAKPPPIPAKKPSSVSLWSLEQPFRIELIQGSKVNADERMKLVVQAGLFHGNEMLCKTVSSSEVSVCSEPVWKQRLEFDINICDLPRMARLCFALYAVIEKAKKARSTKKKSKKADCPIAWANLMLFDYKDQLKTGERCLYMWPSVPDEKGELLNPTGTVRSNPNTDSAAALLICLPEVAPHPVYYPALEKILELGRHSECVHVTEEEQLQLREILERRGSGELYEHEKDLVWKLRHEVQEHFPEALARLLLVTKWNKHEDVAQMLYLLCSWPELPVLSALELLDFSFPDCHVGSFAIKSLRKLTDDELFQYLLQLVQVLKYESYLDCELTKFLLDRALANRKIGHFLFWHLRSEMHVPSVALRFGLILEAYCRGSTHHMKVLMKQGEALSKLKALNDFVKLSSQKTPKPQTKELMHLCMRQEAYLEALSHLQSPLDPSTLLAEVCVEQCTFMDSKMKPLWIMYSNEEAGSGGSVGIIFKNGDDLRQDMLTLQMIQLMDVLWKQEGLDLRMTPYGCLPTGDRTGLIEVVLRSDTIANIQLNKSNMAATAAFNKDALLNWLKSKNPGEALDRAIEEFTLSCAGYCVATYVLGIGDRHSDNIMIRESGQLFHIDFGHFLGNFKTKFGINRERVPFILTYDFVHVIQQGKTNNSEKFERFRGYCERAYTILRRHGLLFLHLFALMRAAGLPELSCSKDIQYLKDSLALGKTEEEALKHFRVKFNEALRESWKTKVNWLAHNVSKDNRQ
# [7] = target: T2, Phosphatidylinositol 4,5-bisphosphate 3-kinase catalytic subunit delta isoform (Homo sapiens); conditions: at 1 µM
# [8] = target: Phosphatidylinositol 4-kinase beta (Homo sapiens) (UniProt Q9UBF8); conditions: at 0.1 µM
# Phosphatidylinositol 4-kinase beta (Homo sapiens), sequence (Q9UBF8 2-816 limits assumed): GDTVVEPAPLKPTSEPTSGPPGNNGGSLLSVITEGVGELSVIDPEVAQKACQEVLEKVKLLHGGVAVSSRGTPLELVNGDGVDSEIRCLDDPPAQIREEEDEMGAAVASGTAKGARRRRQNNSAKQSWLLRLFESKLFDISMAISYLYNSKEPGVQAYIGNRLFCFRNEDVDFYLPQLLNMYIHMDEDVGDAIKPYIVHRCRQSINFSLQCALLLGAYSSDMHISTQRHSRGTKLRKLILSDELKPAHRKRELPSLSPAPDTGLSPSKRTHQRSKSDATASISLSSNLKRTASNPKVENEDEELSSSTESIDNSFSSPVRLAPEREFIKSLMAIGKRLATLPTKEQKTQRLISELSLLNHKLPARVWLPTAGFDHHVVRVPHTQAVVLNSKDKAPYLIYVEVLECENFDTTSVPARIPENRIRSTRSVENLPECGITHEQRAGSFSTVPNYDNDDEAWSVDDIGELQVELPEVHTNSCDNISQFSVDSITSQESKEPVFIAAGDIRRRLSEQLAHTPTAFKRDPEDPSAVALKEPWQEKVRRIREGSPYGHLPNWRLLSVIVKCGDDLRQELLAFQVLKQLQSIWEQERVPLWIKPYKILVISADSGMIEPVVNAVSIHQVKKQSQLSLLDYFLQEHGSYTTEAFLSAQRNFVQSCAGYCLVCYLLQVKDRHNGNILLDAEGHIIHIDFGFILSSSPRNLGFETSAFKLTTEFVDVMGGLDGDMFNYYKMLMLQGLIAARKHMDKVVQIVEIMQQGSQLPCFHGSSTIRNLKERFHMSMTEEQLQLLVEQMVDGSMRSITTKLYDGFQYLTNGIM
# [9] = target: Phosphatidylinositol 4-kinase beta (Homo sapiens) (UniProt Q9UBF8); conditions: at 1 µM
# [10] = target: Sphingosine kinase 1 (Homo sapiens) (UniProt Q9NYA1); conditions: at 0.1 µM
# Sphingosine kinase 1 (Homo sapiens), sequence (Q9NYA1 whole entry): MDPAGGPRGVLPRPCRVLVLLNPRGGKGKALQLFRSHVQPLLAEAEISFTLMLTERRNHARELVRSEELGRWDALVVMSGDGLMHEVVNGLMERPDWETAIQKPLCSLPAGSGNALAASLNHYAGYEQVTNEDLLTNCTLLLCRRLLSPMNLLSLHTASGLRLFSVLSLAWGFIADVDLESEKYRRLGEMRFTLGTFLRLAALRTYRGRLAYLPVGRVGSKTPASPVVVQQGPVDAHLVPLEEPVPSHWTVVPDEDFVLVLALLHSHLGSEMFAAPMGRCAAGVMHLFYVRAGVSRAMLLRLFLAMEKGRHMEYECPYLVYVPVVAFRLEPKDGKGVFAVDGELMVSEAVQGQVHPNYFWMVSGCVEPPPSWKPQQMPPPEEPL
# [11] = target: Sphingosine kinase 1 (Homo sapiens) (UniProt Q9NYA1); conditions: at 1 µM
# [12] = target: T3, Sphingosine kinase 2 (Homo sapiens) (UniProt Q9NRA0); conditions: at 0.1 µM
# T3 sequence (whole entry): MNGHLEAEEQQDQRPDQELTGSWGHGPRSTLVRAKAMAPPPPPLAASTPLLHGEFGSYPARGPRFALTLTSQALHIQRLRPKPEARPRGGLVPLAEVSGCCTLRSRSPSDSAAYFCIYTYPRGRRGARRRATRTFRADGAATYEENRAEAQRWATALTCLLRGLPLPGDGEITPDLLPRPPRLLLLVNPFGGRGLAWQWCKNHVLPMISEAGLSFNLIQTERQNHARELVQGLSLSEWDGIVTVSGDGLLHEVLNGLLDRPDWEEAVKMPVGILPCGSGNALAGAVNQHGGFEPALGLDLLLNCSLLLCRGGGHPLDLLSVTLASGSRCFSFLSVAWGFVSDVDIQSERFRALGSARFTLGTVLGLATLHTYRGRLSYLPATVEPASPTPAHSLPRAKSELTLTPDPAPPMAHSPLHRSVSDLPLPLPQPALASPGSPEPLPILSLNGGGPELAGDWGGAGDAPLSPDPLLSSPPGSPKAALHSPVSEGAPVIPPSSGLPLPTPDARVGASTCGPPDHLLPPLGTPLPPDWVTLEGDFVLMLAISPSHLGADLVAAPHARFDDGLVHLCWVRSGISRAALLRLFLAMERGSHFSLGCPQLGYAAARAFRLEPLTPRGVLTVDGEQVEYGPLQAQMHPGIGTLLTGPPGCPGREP
# [13] = target: T3, Sphingosine kinase 2 (Homo sapiens); conditions: at 1 µM
# [14] = target: Casein kinase II subunit alpha (Homo sapiens) (UniProt P68400); conditions: at 0.1 µM
# Casein kinase II subunit alpha (Homo sapiens), sequence (P68400 whole entry, looked up): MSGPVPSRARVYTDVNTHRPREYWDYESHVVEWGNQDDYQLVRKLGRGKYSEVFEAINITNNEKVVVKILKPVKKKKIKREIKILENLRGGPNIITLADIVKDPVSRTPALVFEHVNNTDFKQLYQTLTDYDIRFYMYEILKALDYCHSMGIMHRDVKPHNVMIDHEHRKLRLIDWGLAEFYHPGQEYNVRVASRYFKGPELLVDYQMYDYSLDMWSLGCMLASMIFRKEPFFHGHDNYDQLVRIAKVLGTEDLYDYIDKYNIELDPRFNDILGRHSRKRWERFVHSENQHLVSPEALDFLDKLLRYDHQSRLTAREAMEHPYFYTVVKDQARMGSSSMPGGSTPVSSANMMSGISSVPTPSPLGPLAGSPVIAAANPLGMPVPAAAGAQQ
# [15] = target: Casein kinase II subunit alpha (Homo sapiens) (UniProt P68400); conditions: at 1 µM
# [16] = target: T4, Inhibitor of nuclear factor kappa-B kinase subunit alpha (Homo sapiens) (UniProt O15111); conditions: at 0.1 µM
# T4 sequence (whole entry): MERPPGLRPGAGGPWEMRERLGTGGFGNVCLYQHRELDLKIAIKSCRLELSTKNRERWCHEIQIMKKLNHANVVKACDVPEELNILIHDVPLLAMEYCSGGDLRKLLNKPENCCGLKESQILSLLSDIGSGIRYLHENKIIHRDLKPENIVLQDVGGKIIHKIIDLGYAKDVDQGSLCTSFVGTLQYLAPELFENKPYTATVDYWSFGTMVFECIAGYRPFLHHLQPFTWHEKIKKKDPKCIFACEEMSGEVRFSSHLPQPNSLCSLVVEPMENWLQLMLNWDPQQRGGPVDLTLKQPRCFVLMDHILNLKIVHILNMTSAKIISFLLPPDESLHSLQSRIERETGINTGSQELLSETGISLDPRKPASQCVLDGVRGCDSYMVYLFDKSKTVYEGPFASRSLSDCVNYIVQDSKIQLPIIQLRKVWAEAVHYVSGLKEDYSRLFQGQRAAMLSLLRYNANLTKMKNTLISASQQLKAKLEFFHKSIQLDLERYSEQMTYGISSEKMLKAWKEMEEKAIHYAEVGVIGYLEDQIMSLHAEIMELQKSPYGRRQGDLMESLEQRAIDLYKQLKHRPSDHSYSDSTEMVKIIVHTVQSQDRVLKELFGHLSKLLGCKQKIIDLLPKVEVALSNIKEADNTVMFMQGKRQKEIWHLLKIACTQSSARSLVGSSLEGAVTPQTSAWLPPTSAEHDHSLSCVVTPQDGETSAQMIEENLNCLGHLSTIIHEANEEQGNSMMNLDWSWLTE
# [17] = target: T4, Inhibitor of nuclear factor kappa-B kinase subunit alpha (Homo sapiens); conditions: at 1 µM
# [18] = target: T5, Inhibitor of nuclear factor kappa-B kinase subunit beta (Homo sapiens) (UniProt O14920); conditions: at 0.1 µM
# T5 sequence (whole entry): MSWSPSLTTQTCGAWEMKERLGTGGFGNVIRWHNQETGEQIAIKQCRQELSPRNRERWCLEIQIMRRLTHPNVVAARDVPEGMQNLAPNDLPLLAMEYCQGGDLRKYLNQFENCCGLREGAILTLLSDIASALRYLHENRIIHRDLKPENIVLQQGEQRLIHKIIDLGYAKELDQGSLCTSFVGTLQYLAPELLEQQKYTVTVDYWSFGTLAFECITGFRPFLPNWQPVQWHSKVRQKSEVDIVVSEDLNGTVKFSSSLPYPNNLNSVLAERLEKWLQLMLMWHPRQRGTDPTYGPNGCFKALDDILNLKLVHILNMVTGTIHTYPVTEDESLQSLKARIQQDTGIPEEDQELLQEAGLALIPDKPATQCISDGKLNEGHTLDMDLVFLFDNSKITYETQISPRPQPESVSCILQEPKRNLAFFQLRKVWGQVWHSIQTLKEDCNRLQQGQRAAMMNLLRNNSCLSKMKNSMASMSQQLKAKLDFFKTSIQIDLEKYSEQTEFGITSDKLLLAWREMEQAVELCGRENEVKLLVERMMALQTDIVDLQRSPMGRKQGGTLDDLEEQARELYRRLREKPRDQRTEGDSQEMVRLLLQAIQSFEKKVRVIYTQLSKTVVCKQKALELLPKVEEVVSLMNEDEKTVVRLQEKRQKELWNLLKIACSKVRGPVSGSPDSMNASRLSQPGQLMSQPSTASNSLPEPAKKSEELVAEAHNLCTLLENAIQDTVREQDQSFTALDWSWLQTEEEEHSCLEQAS
# [19] = target: T5, Inhibitor of nuclear factor kappa-B kinase subunit beta (Homo sapiens); conditions: at 1 µM
# [20] = target: T6, Inhibitor of nuclear factor kappa-B kinase subunit epsilon (Homo sapiens) (UniProt Q14164); conditions: at 0.1 µM;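 also: mean inhibition of IKKε reported, from the GSK PKIS dataset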
# T6 sequence (whole entry): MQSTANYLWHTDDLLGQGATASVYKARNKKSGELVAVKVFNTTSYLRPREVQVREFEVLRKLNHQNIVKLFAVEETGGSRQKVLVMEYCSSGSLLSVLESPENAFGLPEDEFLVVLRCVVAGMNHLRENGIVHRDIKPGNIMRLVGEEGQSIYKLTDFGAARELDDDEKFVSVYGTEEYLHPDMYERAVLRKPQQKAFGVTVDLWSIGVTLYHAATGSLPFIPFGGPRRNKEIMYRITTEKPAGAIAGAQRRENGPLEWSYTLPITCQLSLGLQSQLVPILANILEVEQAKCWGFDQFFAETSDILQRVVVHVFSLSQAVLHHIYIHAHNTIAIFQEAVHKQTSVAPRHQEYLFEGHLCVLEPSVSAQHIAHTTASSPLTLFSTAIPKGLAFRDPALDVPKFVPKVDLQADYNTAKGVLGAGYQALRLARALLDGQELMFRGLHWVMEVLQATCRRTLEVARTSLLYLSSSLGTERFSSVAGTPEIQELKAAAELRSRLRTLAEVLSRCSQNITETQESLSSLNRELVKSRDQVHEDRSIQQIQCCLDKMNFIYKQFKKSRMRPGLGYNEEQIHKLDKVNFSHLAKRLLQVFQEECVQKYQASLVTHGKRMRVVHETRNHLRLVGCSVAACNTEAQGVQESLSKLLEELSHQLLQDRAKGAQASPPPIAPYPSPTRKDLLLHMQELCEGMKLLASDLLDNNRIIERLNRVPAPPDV
SMILES,inhibition [1] [%],inhibition [2] [%],inhibition [3] [%],inhibition [4] [%],inhibition [5] [%],inhibition [6] [%],inhibition [7] [%],inhibition [8] [%],inhibition [9] [%],inhibition [10] [%],inhibition [11] [%],inhibition [12] [%],inhibition [13] [%],inhibition [14] [%],inhibition [15] [%],inhibition [16] [%],inhibition [17] [%],inhibition [18] [%],inhibition [19] [%],inhibition [20] [%]
CCn1c(-c2nonc2N)nc2c(C#CC(C)(C)O)nc(O[C@@H](CN)c3ccccc3)cc21,0.23,-0.59,-3.25,-0.44,0.33,2.44,3.42,6.5,1.86,-1.08,-0.99,-0.06,-0.62,-0.87,3.9,-6.57,-2.27,-1.36,-3.23,88.3
NC(=O)c1sc(-n2cnc3cc(C(F)(F)F)ccc32)cc1OCc1ccccc1Br,1.86,-1.98,-4.1,0.07,0.07,0.65,1.77,0.77,-3.13,-0.24,0.07,-0.95,0,-1.01,2.21,2.77,2.85,3.87,2.52,3.08
CCn1c(-c2nonc2N)nc2c(C#CC(C)(C)O)ncc(OCC3CCNCC3)c21,1.7,-0.7,1.81,1.65,19.5,-0.08,-0.9,4.18,-3.56,0,0.24,1.73,-2.73,4.56,12.8,7.05,7.37,4.88,4.77,90.3
Fc1ccc(-c2ncn(C3CCNCC3)c2-c2ccnc(Oc3ccccc3)n2)cc1,,-1.48,-1.61,1.53,0.06,0.6,1.12,0.91,2.57,1.45,-1.73,1.51,1.09,6.73,1.68,-3.14,1.08,4.13,3.12,2.6
Nc1nonc1-c1nc2cnccc2n1C1CCCCC1,0.39,1,-0.52,-2.06,-3.54,-1.65,0.74,4.2,-2.26,0,0.54,1.2,0.21,-0.44,4.16,-6.64,-2.66,-2.5,-5.78,-0.73
Cc1cc(-c2ccco2)cc(C)c1/C=C/c1cncc(-c2nn[nH]n2)c1,1.3,-0.96,-1.7,-0.22,6.64,0.16,-1.23,-1.26,9.03,0.73,-1.08,-0.36,1.61,1.49,3.8,-1.31,2.26,3.61,2.75,4.22
CCn1c(-c2nonc2N)nc2c(C#CC(C)(C)O)ncc(OC[C@@H]3CCCN3)c21,0.35,-1.57,-2.53,-0.15,0.24,0.06,0.22,0.05,1.54,-0.8,1.85,1.65,0,13.9,-1.67,7.49,-0.05,4.75,4.4,89.6
